# Reference: PubChem BioAssay (NCI)
# Where “and” joins values, the source holds several entries; their conditions need not be identical. Identical values can stand only once. Compounds without any hit were thinned out: in the full panel of roughly 83,000, 20% have a hit.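 Cells were grown in 96-well plates and exposed to the test compound at a single concentration for 48 hours; results are reported as percent growth, with values below 10 considered active.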 Some structures have more than one record in an assay (separate samples or runs), and their calls can disagree. Calls of active or inactive are those of the source.
# Columns and labels:
# Test in all cases: NCI-60 one-dose screen, 48 h (100 = growth as untreated, 0 = no growth, -100 = all killed)
# Conditions in all cases: 10 µM unless noted
# DU-145 prostate = system: DU-145 prostate
# K-562 leukemia = system: K-562 leukemia
# MALME-3M melanoma = system: MALME-3M melanoma
# MDA-MB-231 breast = system: MDA-MB-231 breast
# RXF 393 renal = system: RXF 393 renal
# SF-268 CNS = system: SF-268 CNS
# SF-295 CNS = system: SF-295 CNS
# SF-539 CNS = system: SF-539 CNS
# UACC-257 melanoma = system: UACC-257 melanoma
# M14 melanoma = system: M14 melanoma
Structure (SMILES),growth (DU-145 prostate),growth (K-562 leukemia),growth (MALME-3M melanoma),growth (MDA-MB-231 breast),growth (RXF 393 renal),growth (SF-268 CNS),growth (SF-295 CNS),growth (SF-539 CNS),growth (UACC-257 melanoma),growth (M14 melanoma)
CN(C)c1ccc(C(Cc2ccc3ccccc3n2)Cc2ccc3ccccc3n2)cc1,81.9% (inactive),29.8% (inactive) and 85.6% (inactive),64.8% (inactive) and 106% (inactive),58.2% (inactive) and 64% (inactive),73.6% (inactive) and 85.5% (inactive),68.3% (inactive) and 95.3% (inactive),24.7% (inactive) and 64.9% (inactive),67.6% (inactive) and 106% (inactive),32.4% (inactive) and 99% (inactive),27.2% (inactive) and 75.5% (inactive)
COc1ccc2cc3[n+](cc2c1OC)CCc1cc2c(cc1-3)OCO2,92.5% (inactive) and 78.4% (inactive),41.1% (inactive) and 40% (inactive),31.6% (inactive) and 42% (inactive),81.7% (inactive) and 87.5% (inactive),89.1% (inactive) and 60.9% (inactive),42.9% (inactive) and 40.7% (inactive),19.3% (inactive) and 45.1% (inactive),68.6% (inactive) and 82.9% (inactive),48.1% (inactive) and 88.5% (inactive),83.2% (inactive) and 110% (inactive)
CC(C)Cc1ccc(C(C)C(=O)NCc2ccc(Cn3c(=O)sn(CCCI)c3=O)cc2)cc1 (stereo not given),94% (inactive) and -88.2% (active),3.55% (active),92.4% (inactive) and -74.4% (active),92.1% (inactive) and -62% (active),-94.8% (active),91% (inactive) and -64.5% (active),96.1% (inactive) and 35.9% (inactive),88.7% (inactive) and -96.6% (active),77.8% (inactive) and -19.9% (active),88.8% (inactive) and -66.9% (active)
CCOc1ccc2nc3cc(N)ccc3c(N)c2c1,64.2% (inactive) and 67.6% (inactive),113% (inactive) and 57.9% (inactive),-18.6% (active) and -14.8% (active),86.5% (inactive),55.5% (inactive) and 43.2% (inactive),-39.5% (active) and -36.7% (active),30.4% (inactive) and 16.5% (inactive),34.9% (inactive) and 31.7% (inactive),62.3% (inactive) and 67.3% (inactive),90.3% (inactive) and 75.8% (inactive)
Cc1cccc(/C=C\C(=O)c2ccc(Cl)cc2)c1,114% (inactive) and 96.5% (inactive),77% (inactive) and 20.5% (inactive),92.5% (inactive),97.6% (inactive) and 116% (inactive),112% (inactive) and 97.8% (inactive),102% (inactive) and 92.5% (inactive),161% (inactive) and 93.9% (inactive),101% (inactive),105% (inactive) and 109% (inactive),94.3% (inactive) and 91.1% (inactive)
Cc1cc(O)c2c(c1)C(=O)c1cc(O)cc(O)c1C2=O,87.2% (inactive) and 104% (inactive),75.9% (inactive) and 87.9% (inactive),54.4% (inactive) and 94.1% (inactive),78.7% (inactive) and 87.3% (inactive),90.7% (inactive) and 107% (inactive),89.8% (inactive) and 97.6% (inactive),82.8% (inactive) and 94.9% (inactive),93.1% (inactive) and 86% (inactive),84.8% (inactive) and 92.2% (inactive),110% (inactive) and 93.6% (inactive)
NS(=O)(=O)c1cc2c(cc1Cl)NC(C(Cl)Cl)NS2(=O)=O (stereo not given),108% (inactive) and 112% (inactive),97% (inactive) and 93.9% (inactive),107% (inactive),105% (inactive) and 108% (inactive),112% (inactive) and 128% (inactive),107% (inactive) and 104% (inactive),118% (inactive) and 111% (inactive),104% (inactive),84.4% (inactive) and 95% (inactive),97.5% (inactive) and 107% (inactive)
CNc1cc(-c2cccc(OC(F)(F)F)c2)nc2ccc(N3CCCC3)cc12,-43.5% (active) and 6.55% (active) and 12.9% (inactive),-42.3% (active) and -31.2% (active) and -12.4% (active),-74.2% (active) and -88.1% (active) and -75.4% (active),-47.4% (active) and -63.4% (active) and -2.52% (active),-64.4% (active) and -78.3% (active) and -67.5% (active),78.9% (inactive) and 61.6% (inactive) and 55.9% (inactive),82.8% (inactive) and -66.4% (active) and -74.5% (active),-76.6% (active) and -78.4% (active) and -68.4% (active),82% (inactive) and -59.4% (active) and -57.4% (active),-87% (active) and -86.6% (active) and -76.4% (active)
NC(=O)C1CC2C=CC1C2 (stereo not given),114% (inactive) and 115% (inactive),103% (inactive) and 93.9% (inactive),69.2% (inactive) and 124% (inactive),101% (inactive) and 99.1% (inactive),108% (inactive) and 89.7% (inactive),118% (inactive) and 108% (inactive),113% (inactive) and 95.2% (inactive),95.2% (inactive) and 112% (inactive),-24.1% (active),106% (inactive) and 87.4% (inactive)
COc1cc2c(Nc3ccc(Cl)c(Cl)c3F)ncnc2cc1OCC1C[C@@H]2CN(C)C[C@@H]2C1 (stereo not given in full),-83.6% (active) and 25.4% (inactive),-39.5% (active) and -0.692% (active),-93.5% (active) and -34.7% (active),-87.5% (active) and -9.5% (active),-95.2% (active) and -65.2% (active),-70.2% (active) and 24% (inactive),-93.6% (active) and -55.7% (active),-93.9% (active) and 17.5% (inactive),-87.8% (active) and -64% (active),-71.1% (active) and -62.8% (active)
COC(=O)/C=C/c1cc(O)c2c(c1)C(C(=O)OC)C(c1ccc(O)c(O)c1)O2 (stereo not given),11.7% (inactive) and 7.05% (active),9.16% (active) and 9.69% (active),72.1% (inactive) and 69% (inactive),13.5% (inactive) and 18% (inactive),55.9% (inactive) and 30% (inactive),34.1% (inactive) and 28.5% (inactive),19.2% (inactive) and 22.4% (inactive),5.8% (active) and 3.46% (active),62.4% (inactive) and 60.6% (inactive),2.19% (active) and 6.67% (active)
CC(C(=O)O)n1cc(C#N)c(=O)[nH]c1=O (stereo not given),124% (inactive) and 107% (inactive),104% (inactive),102% (inactive) and 116% (inactive),109% (inactive) and 103% (inactive),110% (inactive) and 115% (inactive),96.8% (inactive) and 99.7% (inactive),93.3% (inactive) and 102% (inactive),95.8% (inactive) and 102% (inactive),89% (inactive) and 108% (inactive),120% (inactive) and 107% (inactive)
CCN(CC)CCCC(C)Nc1ccnc2cc(Oc3ccccc3)ccc12 (stereo not given),91.4% (inactive) and 87.4% (inactive),1.73% (active) and 41.2% (inactive),78% (inactive) and 89.4% (inactive),40.1% (inactive) and 34.1% (inactive),17.8% (inactive) and 70.7% (inactive),54.5% (inactive) and 67.1% (inactive),81.5% (inactive) and 74.9% (inactive),1.83% (active) and 4.93% (active),-67.2% (active) and -56.4% (active),-43.4% (active) and -81.6% (active)
COc1cc(NS(C)(=O)=O)ccc1Nc1c2ccccc2nc2c(C)cccc12,-8.9% (active) and 7.58% (active),8.6% (active) and 7.61% (active),-3.04% (active) and 29.4% (inactive),36.7% (inactive),-2.83% (active) and 8.08% (active),2.5% (active) and 16.2% (inactive),-24.8% (active),-35.6% (active) and -30.6% (active),16.1% (inactive),19.4% (inactive) and 11.8% (inactive)
COC(=O)[C@H]1CCCN1C(=O)C1CCCN1C(=O)[C@@H](Cc1ccccc1)NC(=S)Nc1cc(C(F)(F)F)cc(C(F)(F)F)c1 (stereo not given in full),117% (inactive) and 91.4% (inactive),103% (inactive) and 65.2% (inactive),109% (inactive) and 98.8% (inactive),95.9% (inactive) and 75.4% (inactive),108% (inactive) and 84.8% (inactive),105% (inactive) and 86.9% (inactive),89.4% (inactive),102% (inactive) and 96.1% (inactive),108% (inactive) and 95.4% (inactive),113% (inactive) and 105% (inactive)
